Source: PubChem BioAssay (Broad Institute)
A selection: hits, their analogues and other compounds. The true share with any hit is near 2.2%.
PAX8 reporter – inhibitors of PAX8 transcriptional activity in RMG-I cells; RMG-I TPO-luciferase reporter, SteadyGlo, 24 h; inhibition, % at 12.6 µM; 360,000 compounds, 1.2% hits;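 active = mean replicate inhibition at least 60% with every replicate also reaching 60%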;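 note: luciferase light reporting Pax8 driven TPO promoter activity; plate controls were median of neutral control wells for no effect and mitoxantrone controls for full effect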
LGR2 antag – blocks bursicon-induced cAMP signaling via Drosophila LGR2. inhibition, % at 9.99 µM. AID 720647. 380,000 compounds, 0.35% hits. HEK293 LGR2, CRE-luciferase, bursicon-stimulated, 4 h;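 active = drop in luminescence signal, shown as inhibition above about 50% in the replicate tests, limit read from the data, passing the limit was not always enough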;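 note: agonist challenge used bursicon conditioned medium at about half maximal strength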
EBV LMP1 NFkB – reduces LMP1-driven NF-kappaB luciferase signal | LMP1-induced NF-kappaB luciferase reporter cells, luminescence | inhibition, % at 12.5 µM | 350,000 compounds, 0.69% hits | AID 504558; in the data active = inhibition above about 41%;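 note: 0% = neutral control wells and 100% = reference inhibitor control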
PGC1a acetyl inh – PGC1a acetylation modulation, inhibitor mode; inhibition, % at 15.6 µM; AID 651687; 350,000 compounds, 0.17% hits; U2OS PGC1a acetylation, AlphaScreen anti-acetyl-lysine; with virally co-expressed GCN5 acetyltransferase;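 active = every replicate shows inhibition of at least 40%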;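 note: 0% = neutral control wells and 100% = positive control wells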
EWS-Fli block – inhibitors of EWS/Fli oncoprotein transcriptional activity; inhibition, % at 12.6 µM; A673 NR0B1-luciferase reporter, viability-normalised; AID 651661; 350,000 compounds, 0.67% hits;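 active = mean inhibition of at least 50% after viability correction, with every replicate also passing that limit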;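 note: firefly luciferase signal divided by Alamar Blue viability fluorescence both relative to DMSO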
MITF TRPM1 inh – inhibitors of MITF-driven TRPM1 promoter in melanoma cells; 330,000 compounds, 0.83% hits; SK-MEL-5 TRPM1 promoter luciferase, 24 h; inhibition, % at 12.5 µM;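 active = mean inhibition across replicates of 60% or more, whatever share of single replicates reaches that level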
Active calls of the source: *; u = inconclusive; x = not tested or not shown.

SMILES	PAX8 reporter	LGR2 antag	EBV LMP1 NFkB	PGC1a acetyl inh	EWS-Fli block	MITF TRPM1 inh
Cc1ccc(S(=O)(=O)Nc2ccc3c(c2)C(=O)N([C@H](C)CO)C[C@@H](C)[C@H](CN(C)S(=O)(=O)c2ccc(Cl)cc2)OCCCC[C@H](C)O3)cc1	88*	3	x	-12	23	x
Cc1cccc2sc(N(CCCN(C)C)C(=O)c3nc4ccccc4s3)nc12	x	-6	7	5	x	73*
O=C(NC1CCCCC1)C(c1cccnc1)N(C(=O)CCl)c1ccc(F)cc1 (centres undefined)	109*	0	76*	x	57*	87*
CCN1[C@@H]2c3ccc(-c4cccc(C(=O)N(C)C)c4)c(=O)n3C[C@@H]2[C@@H](CO)[C@@H]1C(=O)OC	x	12	x	x	2	x
COCC(=O)Nc1ccc2c(c1)C(=O)N(C)[C@H]1CC[C@H](CC(=O)NCc3cccc(F)c3)O[C@H]1CO2	5	-3	x	0	-2	x
COc1ccc(-c2cc(NC=O)c3ncc(-c4ccc(OC)c(OC)c4)n3c2)c(OC)c1	83*	-46	x	-26	47	x
COc1ccc(NC(=O)N(C)C[C@@H]2Oc3c(NS(=O)(=O)c4ccccc4)cccc3C(=O)N([C@H](C)CO)C[C@H]2C)cc1	-31	-9	x	-22	0	x
Cc1cccc(C)c1NS(=O)(=O)c1ccc(-c2cnc(C3CC3)o2)cc1	92*	-4	12	-33	x	74*
C/C=C/c1ccc2c(c1)O[C@H](CN(C)C(=O)c1ccccc1F)[C@H](C)CN([C@H](C)CO)S2(=O)=O	x	-17	x	-16	-2	x
CN1C(=O)c2cc(NC(=O)c3cccs3)ccc2OC[C@H]2O[C@H](CC(=O)NCC3CC3)CC[C@@H]21	8	9	x	5	-4	x
COc1ccc(-c2cnc3c(NC=O)cc(-c4cccc(NS(C)(=O)=O)c4)cn23)cc1OC	112*	-3	x	-29	48	x
COc1ccc(S(=O)(=O)Nc2cccc3c2O[C@@H](CN(C)C(=O)NC2CCCCC2)[C@H](C)CN([C@@H](C)CO)C3=O)cc1	x	-8	x	-7	-9	x
COc1ccc(-n2nnnc2S(=O)(=O)CC(=O)N2CCCCC2)cc1	43	99*	61*	-7	-1	74*
CN1c2ccc(-c3ccc(C#N)cc3)cc2[C@@H]2[C@@H](CCN2C(=O)c2cccc(F)c2)[C@H]1CO	-12	-5	x	8	9	x
CCCNC(=O)Nc1ccc2c(c1)C(=O)N(C)C[C@H](OC)[C@@H](C)CN(C(=O)C1CC1)[C@H](C)CO2	-4	4	x	18	-14	x
CCOCCc1nnc(NC(=O)CCS(=O)(=O)c2ccccc2)s1	65*	9	9	x	-28	1
CCN(CC(=O)Nc1c(F)cccc1F)C(=O)c1cc(S(=O)(=O)N(CC)CC)ccc1N1CCCCC1	88*	1	-4	3	x	23
C[C@@H]1CN([C@@H](C)CO)C(=O)c2cccc(NS(=O)(=O)c3ccc(Cl)cc3)c2O[C@H]1CN(C)S(=O)(=O)c1cn(C)cn1	x	28	x	-6	-6	x
O=C(/C=C/c1ccc(O)cc1)c1ccc(NC2=C(N3CCCCC3)C(=O)c3ccccc3C2=O)cc1	x	-36	43*	6	-17	26
CO[C@@H]1CN(C)C(=O)c2ccc(NC(=O)Nc3ccc(Cl)cc3)cc2OC[C@@H](C)N(C(=O)Nc2c(C)noc2C)C[C@H]1C	3	14	x	-3	-6	x
C[C@@H]1CCCCO[C@H](CN(C)CC2CCCCC2)[C@@H](C)CN([C@H](C)CO)C(=O)c2cc(NC(=O)Nc3ccc(C(F)(F)F)cc3)ccc2O1	-23	0	x	1	-1	x
C[C@H]1CCCCO[C@@H](CN(C)S(=O)(=O)c2cccs2)[C@@H](C)CN([C@@H](C)CO)C(=O)c2cc(NC(=O)Nc3ccc(C(F)(F)F)cc3)ccc2O1	59	17	x	10	2	x
Cc1noc(C)c1NC(=O)N[C@H]1CC[C@@H](CC(=O)Nc2ccccc2)O[C@@H]1CO	x	-21	x	-35	-2	x
CCc1ccccc1NC(=O)CN(C)C(=O)Cn1ncc(Cl)c(Cl)c1=O	68*	x	71*	x	63*	89*
Nc1nc2c(ncn2C2C[C@H](O)[C@@H](CO)O2)c(=O)[nH]1 (some centres undefined)	-4	35	0	-3	8	-5
Cc1ccc(Cl)cc1NC(=O)c1cc2ccccc2cc1O	78*	5	37	26	12	72*
CNC[C@H]1Oc2ccc(NC(=O)Cn3cnnn3)cc2C(=O)N([C@@H](C)CO)C[C@@H]1C	x	19	x	1	2	x
O=C1C=C(NC2=CC3OC(c4ccccc4)OCC3OC2=O)CCC1 (centres undefined)	19	59*	-1	x	-7	65*
CCO[C@H]1OC(C(=O)NCc2nc3ccccc3[nH]2)=C[C@@H](C2CC2)[C@@H]1CCCO	20	-11	4	x	61*	25
CC(C)(C)c1ccc(CCC2OCC(C[N+]3(C)CCOCC3)O2)cc1 (centres undefined)	u	1	-4	73*	5	4
